From PubChem BioAssay
KB-V1 MDR tox = qHTS assay for MDR1-selective chemotherapeutics: Primary screen using the drug-selected MDR subline cells KB-V1; KB-V1 MDR cells viability, CellTiter-Glo, 72 h; Potency, µM (titrated, usually from 46.1 µM), most hits filed as cytotoxic; hit rate 3.4% among 400,000; AID 1347076, 2019; further: potency means the concentration at half of the fitted maximal effect; nearly all actives have a fitted effect of over 60% in size
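Cytotoxicity toward P-gp-expressing KB-V1 cells was determined as loss of CellTiter-Glo luminescence after 72 h at 37 degrees C. Compounds were tested in quantitative HTS format across a concentration range, with curves fitted to normalized data.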
HT1080NT lethal = qHTS for induction of synthetic lethality in tumor cells producing 2HG: qHTS for the HT-1080-NT fibrosarcoma cell line | HT-1080-NT fibrosarcoma viability, CellTiter-Glo ATP luminescence, 48 h | Potency, µM (doses to about 46.1 µM), inactives show top-dose activity, negative = less viability, hits mostly cytotoxic | hit rate 1.6% among 360,000 | AID 686970, 2013;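 further: NT is the 2HG producing partner of a matched IDH1 knockdown line; potency means the concentration at half of the fitted maximal effect; 0% = DMSO-treated cells and -100% = media-only wells without cells; nearly all actives have a fitted effect of over 55% in size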
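750 cells/well, RPMI + 5% FBS; 2 h settle, compound pin-transfer, 48 h at 37 degrees C. CellTiter-Glo 10 min RT, luminescence. Normalized to DMSO and media-only wells.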
IL-1B inflam inh = qHTS for Inhibitors of Inflammasome Signaling: IL-1-beta AlphaLISA Primary Screen; THP-1 LPS/ATP IL-1B secretion, AlphaLISA, 16 h; active compounds read low; activity change, % at 57.5 µM; hit rate 4.7% among 360,000; in the data active means activity change below about -50%; inconclusive means mostly about -30% to -49%
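THP-1 cells pretreated 1 hr with compounds (up to 57.5 uM final), then stimulated with LPS (250 ng/mL final) plus ATP (1.25 mM final); secreted IL-1B measured by AlphaLISA after 16 hr, decreased signal indicating inhibition.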
KB-3-1 tox = qHTS assay for MDR1-selective chemotherapeutics: Primary screen using the parental adenocarcinoma cell KB-3-1; KB-3-1 viability, CellTiter-Glo ATP luminescence, 72 h; Potency, µM (doses to about 46.1 µM), usual class: cytotoxic; hit rate 1.4% among 400,000; further: potency means the concentration at half of the fitted maximal effect; nearly all actives have a fitted effect of over 60% in size
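Parental KB-3-1 viability, qHTS format: 72 h compound exposure, 37 °C; CellTiter-Glo; media-only wells and DMSO plates as controls; concentration-effect fits on corrected data.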
HT1080 IDH1KD tx = qHTS for induction of synthetic lethality in tumor cells producing 2HG: qHTS for the HT-1080-IDH1KD cell line; HT-1080 IDH1 knockdown viability, ATP luminescence, 48 h; Potency, µM (doses to about 46.1 µM), for the others: top-dose activity, negative = toxicity, actives largely listed as cytotoxic; hit rate 2% among 360,000; AID 686971, 2013;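 further: potency means the concentration at half of the fitted maximal effect; 0% = DMSO wells and -100% = cell-free medium wells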
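Cytotoxicity counter-line: IDH1KD HT-1080, 48 h, CellTiter-Glo. Curves classed by r2, magnitude and activity.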
Starred values were filed as active, the others as inactive; i = inactive; ? = inconclusive; / = not tested or not shown; ! = not active in a repeat. This is a sample that favours compounds with a hit; in the whole collection about 8.8% have one here. Unless noted, the call rests on the fitted dose curve; in most records, active means well fitted curve in the direction sought with a large enough effect; inconclusive means small, poorly fitted or top-dose-only effect, or another doubt; inactive means no such curve, though single readings can be large; an effect the other way counts as inactive or inconclusive. Unless noted, on the % scale 0 is the no-effect control and ±100 the full control effect.

SMILES	KB-V1 MDR tox	HT1080NT lethal	IL-1B inflam inh	KB-3-1 tox	HT1080 IDH1KD tx
CCCC1=Nc2cc(C(=O)NCCN3CCOCC3)ccc2Sc2ccc(C)cc21	i	?	14.4	?	?
CN(C)c1ccc(N=Cc2cccc3ccccc23)cc1	i	/	/	i	/
C=CCOc1ccc(Br)cc1CNCCO	i	21.6%	-54.8*	i	13.2%
COc1ccc(CCCC(=O)NCc2ccccc2)cc1C	6.51µM*	?	0.0	?	?
CCC(C)NCCCOc1cc(Cl)ccc1Cl (stereo not drawn)	i	-18.7%	0.0	i	-27.7%
Cc1ccc(NC(=O)Nc2nnc(N3CCCC3)s2)c(C)c1	?	/	/	i	/
CN(Cc1nccn1C)C(=O)C1CCC(=O)N(CCc2ccc(Cl)cc2)C1 (stereo not drawn)	i	13.3%	-0.8	i	12.3%
CN(CC(=O)Nc1ccc(OC(F)(F)F)cc1)C(=O)Cc1c(Cl)cccc1Cl	i	-3.2%	-55.2*	i	-1.7%
CCn1c(CCNC(=O)c2ccc(OC)cc2)nnc1SCc1ccc(Cl)c(Cl)c1	4.61µM*	0.0%	-27.5	?	-19.0%
O=C1NC[C@H](Cc2ccccc2)N(C[C@@H]2CCCN2C[C@H](Cc2ccc(O)cc2)N2C[C@H](Cc3ccc(O)cc3)N(CCc3ccccc3)C(=O)C2=O)C1=O	i	-3.7%	-19.6	i	7.2%
NS(=O)(=O)c1ccc(N2N=C(c3ccccc3)CC2c2ccccc2Cl)cc1 (stereo not drawn)	i	-27.2%	-24.7	i	?
CCOC(=O)N1CCN(c2nc(-c3cccc(OC)c3)cc(C(F)(F)F)n2)CC1	i	28.4%	-7.8	i	15.5%
O=C(NCc1cccnc1)C(=O)NCC(c1ccco1)N1CCN(c2ccc(F)cc2)CC1 (stereo not drawn)	2.59µM*	-0.4%	6.5	?	-4.2%
Cc1ccccc1/C=C1\CCCc2ccccc2C1=O	i	-15.2%	0.0	i	-15.5%
O=C(N/N=C/c1ccc(OCC(=O)N2CCCCC2)cc1)c1ccccc1O	i	-8.4%	0.0	i	-3.8%
COc1ccc(C(CNC(=O)c2oc3cc(Br)ccc3c2C)N2CCCCC2)cc1 (stereo not drawn)	?	4.3%	11.3	i	5.5%
O=C(Cn1sc2ccccc2c1=O)NC12CC3CC(CC(C3)C1)C2	?	-9.3%	-99.2*	i	?
COc1cccc(C(=O)NCC(=O)OCC(=O)Nc2cc(OC)c([N+](=O)[O-])cc2C)c1	i	10.4%	12.1	i	13.3%
COc1cccc(C(C)=C2SC(=S)NC2=O)c1	20.6µM*	9.8%	2.0	i	7.0%
COc1ccccc1OCCCn1c(=O)sc2ccccc21	14.6µM*	5.9%	-8.1	i	0.4%
O=C(NCc1ccncc1)c1ccc(N2CCCC2)c([N+](=O)[O-])c1	?	-16.3%	-3.0	i	5.3%
CCOC(=O)C1(S(=O)(=O)c2ccc(Cl)cc2)CCN(Cc2ccc(Cl)cc2)CC1	8.2µM*	-28.1%	-29.1	?	-28.7%
O=C(c1ccco1)N(Cc1cccc([N+](=O)[O-])c1)c1ccc(Br)cc1	i	-26.0%	-53.8*	i	-26.9%
COc1cc(NC(=O)c2nc(-c3ccncc3)no2)cc(OC)c1OC	i	/	/	i	/
CCCCCCCCCCOC(=O)Cn1c(COc2ccccc2OC)[n+](C)c2ccccc21	i	14.6µM*	-91.2*	?	20.6µM*
CN(C)/C=N/c1nc2ncc(-c3ccc(Cl)cc3)c(/N=C/N(C)C)n2n1	6.51µM*	-0.5%	29.4	?	-7.3%
CCOc1ccc(C(=O)c2cn(CC(=O)Nc3ccc(F)cc3)c3cc4c(cc3c2=O)OCO4)cc1	i	/	/	?	/
CN1CCN(Cc2nc3ccccc3c(=O)n2Cc2nc(-c3ccc4ccccc4c3)cs2)CC1	20.6µM*!	5.8µM*	-95.4*	?	3.66µM*
